Test [1] addresses alpha-glucosidase (Oryza sativa, rice) (UniProt Q653V4). In words: Counterscreen for Glucocerebrosidase Inhibitors: qHTS Assay for Rice alpha-Glucosidase at pH 5.0 (AID 997).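 Also: 0% = full activity with enzyme and -100% = basal without enzyme.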 The method, boiled down:
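Rice alpha-glucosidase (4 nM final) with 400 uM 4-methylumbelliferyl-alpha-D-glucopyranoside in citrate buffer pH 5.0, 20 min at room temperature, stopped at pH 10; fluorescence 365/440 nm, compounds 0.7 nM–77 uM, AC50 from Hill fits.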
A general note: A counterscreen serves to expose hits that act by an unwanted route or on another target.

The nature of test [2]: Validation of Assay for Modulators of Lamin A Splicing (AID 1459; active = well fitted curve in the direction sought with a large enough effect in the signal ratio; the % refers to the signal ratio;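 also: cells exposed to compound for two days before reading; 0% is about no effect; ratio rise marks activators and ratio drop marks inhibitors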). The method, boiled down:
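HeLa S3 lamin A-EGFP/DsRed2 stable clone, 600 cells/well, Opti-MEM 2% FBS; compounds by pin tool; 48 hrs, 37 °C/5% CO2; Acumen 488 nm scan, objects 10-100 um; GFP/RFP intensity ratio.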

Test [3] is described as follows: qHTS Assay for Lipid Storage Modulators (AID 1519; calls by dose curve; as to activity change, negative = inhibition: % is scaled to controls: 0 for no effect and ±100 for the full control effect). The conditions noted are these: Drosophila S3 cells, BODIPY lipid droplet/cell ratio, laser cytometry, cells loaded with oleic acid; for activity change, negative = inhibition: at 57.5 µM (top of the series). The method, boiled down:
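Cells seeded at 5,000 per well were treated with compounds over a concentration series and loaded with oleic acid (400 uM, as added). Lipid droplet fluorescence (488 nm excitation, 500-530 nm channel) was read by laser-scanning cytometry and normalized to 20 uM Triacsin C.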
(qHTS replaces the single test concentration by a dilution series.)

Test [4] addresses DNA repair nuclease/redox regulator APEX1 (Homo sapiens) (UniProt P27695). In words: qHTS Validation Assay for Inhibitors of the Human Apurinic/apyrimidinic Endonuclease 1 (APE1) (AID 1705;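 also: TAMRA fluorescence gain over two minutes as APE1 cuts a quenched THF abasic duplex; % is scaled to controls: 0 for no effect and ±100 for the full control effect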). In a few lines:
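qHTS, 1536-well. APE1 + cpd 15 min RT → 50 nM TAMRA/BHQ-2 THF-abasic dsDNA substrate → kinetic fluorescence, 3 reads/60 s; delta(read3−read1) = reaction progress. No-enzyme buffer = negative control.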

The nature of test [5]: Counterscreen for APE1 Inhibitors: Fluorescent Dye Displacement Validation Assay (AID 1707).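 Also: plate controls were ThO with dsDNA and no compound for no effect and ThO without dsDNA for full effect.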 The method, boiled down:
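ThO 250 nM + dsDNA 50 nM (THF abasic site, 5'-TAMRA), Tris-HCl pH7.5/50mM NaCl/2 mM MgCl2/0.01% Tween-20; compounds pin-transferred; ex 480/em 540 nm endpoint. Neutral = no compound; no-DNA ThO wells = negative control.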

The target in test [6] is Endonuclease 4 (Escherichia coli (strain K12)) (UniProt P0A6C1). In words: Counterscreen for APE1 Inhibitors: qHTS Validation Assay for Inhibitors of Endonuclease IV (AID 1708). Also: % is scaled to controls: 0 for no effect and ±100 for the full control effect. The method, boiled down:
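Cleavage of a quenched abasic-site DNA duplex (50 nM, 5'-TAMRA, 3'-BHQ-2) by 2 nM enzyme is followed as fluorescence increase. Compounds are preincubated with enzyme 15 min at room temperature before substrate addition.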

Test [7] can be described thus: qHTS for differential inhibitors of proliferation of Plasmodium falciparum line 7G8 (AID 1815).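 Also: parasite growth measured after three days of incubation.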 Also: potency is read from the fitted curve at half-maximal effect.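 As to activity change, negative = inhibition: plate controls were vehicle wells for no effect and reference inhibitor wells for full effect.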
Test [8] is described as follows: qHTS for differential inhibitors of proliferation of Plasmodium falciparum line GB4 (AID 1816).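 Also: parasite growth measured after 72 h incubation.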 Also: potency is read from the fitted curve at half-maximal effect.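 As to activity change, negative = inhibition: 0% = vehicle DMSO and -100% = reference inhibitor.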 The following applies: Potency: Plasmodium falciparum GB4 proliferation inhibition.
A short description of test [9]: qHTS for differential inhibitors of proliferation of Plasmodium falciparum line 3D7 (AID 1876). Also: potency is read from the fitted curve at half-maximal effect.
Test [10] is described as follows: qHTS for differential inhibitors of proliferation of Plasmodium falciparum line D10 (AID 1877).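 Also: parasites grown with compound for 72 h before DNA staining.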 Also: potency is read from the fitted curve at half-maximal effect.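 As to activity change, negative = inhibition: plate controls were vehicle wells for no effect and reference inhibitor wells for full effect.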
The nature of test [11]: qHTS for differential inhibitors of proliferation of Plasmodium falciparum line Dd2 (AID 1882). Also: nearly all actives have a fitted effect of over 65% in size. Also: potency is read from the fitted curve at half-maximal effect.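 As to activity change, negative = inhibition: compound exposure of 72 h on infected erythrocytes; plate controls were DMSO vehicle for no effect and 0.29 µM artemisinin for full effect.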 The following applies: Potency: Plasmodium falciparum Dd2 proliferation inhibition. The method, boiled down: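 SYBR Green I DNA fluorescence read-out, ex 485/em 535 nm. Signals were normalized to 0.29 uM artemisinin and DMSO wells, then corrected using vehicle-only plates flanking each stack. Parasite growth ran 72 h in erythrocytes before lysis.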

Test [12] can be described thus: qHTS for differential inhibitors of proliferation of Plasmodium falciparum line W2 (AID 1883).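 Also: parasites grown with compound for 72 h before lysis and staining.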 Also: potency is read from the fitted curve at half-maximal effect.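 As to activity change, negative = inhibition: 0% = vehicle wells and -100% = control inhibitor wells.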 The conditions noted are these: Potency: Plasmodium falciparum W2 proliferation inhibition.
A short description of test [13]: qHTS for differential inhibitors of proliferation of Plasmodium falciparum line HB3 (AID 1886).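 Also: parasites grown with compound for 72 h before SYBR Green readout.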 Also: potency is read from the fitted curve at half-maximal effect.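 As to activity change, negative = inhibition: plate controls were vehicle for no effect and reference inhibitor for full effect.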 The conditions noted are these: Potency: Plasmodium falciparum HB3 proliferation inhibition.
Test [14] can be described thus: qHTS Assay for Modulators of Human Peripheral Myelin Protein 22 (PMP22) Expression/Activity (AID 1967; active = well fitted curve in the direction sought with a large enough effect in the signal ratio; the % refers to the signal ratio;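 also: 0% = untreated cells and 100% end not stated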). In a few lines:
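Luminescence ratio of Pmp22 promoter-driven green luciferase to EF-alpha-driven red luciferase, in engineered mouse MSC80 Schwann cells, served as read-out. Compounds were incubated 24h; untreated cells defined 0% Activity; curves were classified by r2, magnitude and activity.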

In test [15] the target is Ferritin light chain (Equus caballus) (UniProt P02791). In words: qHTS Validation Assay for Identification of Novel General Anesthetics (AID 2323). Also: % is scaled to controls: 0 for no effect and ±100 for the full control effect. The method, boiled down:
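Fluorescence at 535 nm (excitation 380 nm) reported loss of 1-AMA binding to horse-spleen apoferritin (10 uM) in PBS with 50% saturated 1-aminoanthracene, after 10 min room-temperature incubation with compound; values from Hill fits of normalized response.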

Test [16] deals with ATP-dependent DNA helicase Q1 (Homo sapiens) (UniProt P46063). The test can be described thus: qHTS Validation Assay for Inhibitors of RecQ-Like Dna Helicase 1 (RECQ1) (AID 2353).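 Also: plate controls were DMSO vehicle for no effect and enzyme-free control for full effect.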 The method, boiled down: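 50 nM RECQ1T1 preincubated 15 min with compound in Tris pH 8.0 buffer with MgCl2, DTT, Tween-20 and 2.5 ug/ml poly(dI-dC); started with 200 nM TAMRA/BHQ-2 forked duplex and 2 mM ATP. Unwinding read as fluorescence (525/598 nm), two reads 2 h apart.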

Test [17] has as its target RecQ-like DNA helicase BLM (Homo sapiens) (UniProt P54132). In words: qHTS Validation Assay for Inhibitors of Bloom's syndrome helicase (BLM) (AID 2364).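 Also: plate controls were DMSO vehicle for no effect and enzyme-free control for full effect.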 In a few lines: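 50 nM BLM preincubated 15 min at room temperature with compound in pH 8.0 Tris buffer containing 2.5 ug/ml poly(dI-dC); started with 200 nM TAMRA/BHQ-2 forked duplex and 2 mM ATP (final). Unwinding read as TAMRA fluorescence increase, two reads 2 h apart.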

Setting [18] is: measured here: cell count channel max response.
Setting [19] is: measured here: lipid channel max response.

Several values for one entry are separate records, joined by “and”; a condition that tells them apart may be missing. Equal values may be shown once. Results filed as inconclusive are left out. Activity calls are given as the source filed them. Unless noted, calls follow the shape of the dose curve; as a rule, active = well fitted curve in the direction sought with a large enough effect; inconclusive = small, poorly fitted or top-dose-only effect, or another doubt; inactive = no such curve, though single readings can be large; an effect the other way counts as inactive or inconclusive.

Results on eight compounds are retold here after PubChem BioAssay (NCATS).

DNA repair nuclease/redox regulator APEX1 (Homo sapiens), sequence (P27695 whole entry, looked up): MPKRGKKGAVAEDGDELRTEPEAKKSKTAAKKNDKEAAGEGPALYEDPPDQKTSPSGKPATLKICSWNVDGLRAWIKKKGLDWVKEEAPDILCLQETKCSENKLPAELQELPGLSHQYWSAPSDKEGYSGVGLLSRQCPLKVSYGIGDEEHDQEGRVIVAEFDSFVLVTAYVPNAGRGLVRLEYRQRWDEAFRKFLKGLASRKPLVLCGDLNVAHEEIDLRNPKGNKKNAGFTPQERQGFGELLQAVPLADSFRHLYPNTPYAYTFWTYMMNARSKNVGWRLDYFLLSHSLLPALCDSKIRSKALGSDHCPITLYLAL
ATP-dependent DNA helicase Q1 (Homo sapiens), sequence (P46063 whole entry, looked up): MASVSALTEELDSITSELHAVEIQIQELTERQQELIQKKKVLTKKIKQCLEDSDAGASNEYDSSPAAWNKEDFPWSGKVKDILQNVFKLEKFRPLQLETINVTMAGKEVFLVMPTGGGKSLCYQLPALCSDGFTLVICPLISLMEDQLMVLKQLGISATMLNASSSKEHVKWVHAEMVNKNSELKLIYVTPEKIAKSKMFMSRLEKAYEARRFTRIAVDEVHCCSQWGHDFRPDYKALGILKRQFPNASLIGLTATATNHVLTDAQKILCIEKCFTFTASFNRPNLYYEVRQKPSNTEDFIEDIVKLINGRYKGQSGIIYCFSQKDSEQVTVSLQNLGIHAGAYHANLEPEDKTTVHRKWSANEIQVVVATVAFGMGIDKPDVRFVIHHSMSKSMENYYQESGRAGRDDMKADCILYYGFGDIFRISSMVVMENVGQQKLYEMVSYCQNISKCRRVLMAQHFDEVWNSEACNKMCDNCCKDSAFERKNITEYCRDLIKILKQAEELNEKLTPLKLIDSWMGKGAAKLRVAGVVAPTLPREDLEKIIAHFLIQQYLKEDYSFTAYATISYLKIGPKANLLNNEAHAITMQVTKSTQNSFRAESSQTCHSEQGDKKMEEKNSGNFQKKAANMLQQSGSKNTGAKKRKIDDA
Ferritin light chain (Equus caballus), sequence (P02791 2-175 limits assumed): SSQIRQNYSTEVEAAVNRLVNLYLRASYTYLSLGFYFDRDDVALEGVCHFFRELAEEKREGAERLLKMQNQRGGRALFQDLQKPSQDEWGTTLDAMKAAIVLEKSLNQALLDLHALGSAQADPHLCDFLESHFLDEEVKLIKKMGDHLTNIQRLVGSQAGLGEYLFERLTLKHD
RecQ-like DNA helicase BLM (Homo sapiens), sequence (P54132 whole entry, looked up): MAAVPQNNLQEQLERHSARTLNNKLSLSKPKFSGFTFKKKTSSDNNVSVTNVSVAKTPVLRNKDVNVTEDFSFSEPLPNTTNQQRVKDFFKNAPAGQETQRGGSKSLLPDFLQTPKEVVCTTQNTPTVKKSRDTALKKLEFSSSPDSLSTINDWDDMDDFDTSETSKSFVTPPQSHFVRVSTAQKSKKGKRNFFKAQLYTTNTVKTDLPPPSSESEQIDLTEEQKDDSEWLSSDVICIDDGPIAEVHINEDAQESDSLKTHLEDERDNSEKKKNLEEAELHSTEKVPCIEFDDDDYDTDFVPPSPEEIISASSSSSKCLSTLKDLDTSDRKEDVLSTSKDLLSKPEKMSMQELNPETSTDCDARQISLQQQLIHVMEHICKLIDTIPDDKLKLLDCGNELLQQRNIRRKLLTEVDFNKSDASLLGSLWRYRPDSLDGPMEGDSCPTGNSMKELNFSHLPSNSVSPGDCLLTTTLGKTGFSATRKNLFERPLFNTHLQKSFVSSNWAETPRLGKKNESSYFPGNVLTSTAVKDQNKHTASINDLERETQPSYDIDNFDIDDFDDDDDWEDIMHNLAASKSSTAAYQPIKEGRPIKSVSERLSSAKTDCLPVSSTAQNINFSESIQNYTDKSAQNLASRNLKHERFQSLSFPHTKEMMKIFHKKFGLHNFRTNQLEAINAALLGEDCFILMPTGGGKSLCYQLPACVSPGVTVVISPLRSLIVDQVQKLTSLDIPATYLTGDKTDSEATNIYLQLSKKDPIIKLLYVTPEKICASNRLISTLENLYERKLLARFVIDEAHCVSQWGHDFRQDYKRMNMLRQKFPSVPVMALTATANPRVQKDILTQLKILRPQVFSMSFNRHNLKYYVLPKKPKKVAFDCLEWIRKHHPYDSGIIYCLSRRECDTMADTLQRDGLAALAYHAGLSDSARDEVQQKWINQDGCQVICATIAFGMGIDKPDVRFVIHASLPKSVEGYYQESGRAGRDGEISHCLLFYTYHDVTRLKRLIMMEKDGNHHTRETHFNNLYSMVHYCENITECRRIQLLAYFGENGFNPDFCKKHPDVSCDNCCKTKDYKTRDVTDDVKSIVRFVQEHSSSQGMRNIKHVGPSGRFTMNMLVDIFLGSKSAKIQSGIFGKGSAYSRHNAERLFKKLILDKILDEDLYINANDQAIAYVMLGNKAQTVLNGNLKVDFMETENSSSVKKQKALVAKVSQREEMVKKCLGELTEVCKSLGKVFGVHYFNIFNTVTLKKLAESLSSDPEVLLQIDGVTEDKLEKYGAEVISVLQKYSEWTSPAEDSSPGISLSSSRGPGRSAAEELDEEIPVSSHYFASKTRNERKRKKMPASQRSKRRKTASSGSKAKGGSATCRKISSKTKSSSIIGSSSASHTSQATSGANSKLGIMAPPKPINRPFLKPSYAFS

Consider `N[C@@H](CS(=O)O)C(=O)O`, for which the compound was called inactive in test [1], in [2] and in [14]. In addition, in test [3], the activity change, negative = inhibition is 4.63% (inactive) and 1.31% (inactive). Also, the max response was 10.5% and -12.6% in test [3] (setting [18]); 17.1% and -9.76% in test [3] (setting [19]). The Potency result in [4], in [5], in test [6], in test [7], in [8] and in test [9] was “inactive” throughout. Further, the Potency result in [10], in test [11], in [12], in test [13], in [15] and in [16] was “inactive” each time. Besides, in test [17], the Potency result is “inactive”.

For the compound `C#CCn1c(=O)c2c(ncn2C)n(C)c1=O`, the compound was called inactive in test [1], in test [2] and in test [14]. For the same compound, the activity change, negative = inhibition in [3] is 2.4% (inactive). For the same compound, the max response is -11.8% in [3] (setting [18]) and -10.7% in test [3] (setting [19]). The Potency result in [4], in test [5], in [6], in [7], in [8] and in [9] was “inactive” throughout. Moreover, the Potency result in test [10], in test [11], in [12], in test [13], in [15] and in [16] was “inactive” in each case.

`CN1CCCC1CCOC(C)(c1ccccc1)c1ccc(Cl)cc1` (stereo unspecified): in test [2], the result was inactive. Also, in test [3], the activity change, negative = inhibition is 0.234% (inactive). In addition, the max response was -30.3% in test [3] (setting [18]) and -27.1% in test [3] (setting [19]). Moreover, the Potency entry in [4], in [5] and in [6] was “inactive” each time. For the same compound, the Potency in test [7] is 5.01 µM (active); in [8], 5.62 µM (active); in [9], 3.98 µM (active); in test [10] it was 11.2 µM (active); in test [11], 10 µM (active); in [12] it was 2.51 µM (active). Besides, the Potency in [13] was 5.01 µM (active).

`COc1cc(CNC(=O)CCCCCCC(C)C)ccc1O`: the compound was called inactive in test [1] and in [2]. Besides, in test [3], the activity change, negative = inhibition is 0.247% (inactive). Also, the max response came to 14.5% in [3] (setting [18]) and 14.2% in [3] (setting [19]). The Potency result in test [4], in test [5], in test [6], in test [10], in test [11] and in [13] was “inactive” throughout. The Potency result in test [16] is “inactive”.

Turning to `C=CCN1CCc2cc(O)c(O)cc2C(c2ccccc2)C1` (stereo unspecified), the compound was classed as inactive in test [2]. Besides, the activity change, negative = inhibition in [3] was 0.997% (inactive). For the same compound, the figures for the max response in [3] (setting [18]) and in [3] (setting [19]) were -6.45% and -5.19%, respectively. Further, the Potency result in test [4], in test [5], in test [6] and in [15] was “inactive” in each case. The Potency in [7] was 11.2 µM (active); in test [8] it was 12.6 µM (active); in test [10], 11.2 µM (active); in test [11], 12.6 µM (active); in test [12], 7.94 µM (active); in [13] it was 11.2 µM (active).

Consider `CC(=O)/C(C)=N/O`, for which the compound was called inactive in [2]. Besides, in test [3], the activity change, negative = inhibition was 2.05% (inactive). Further, the max response in test [3] (setting [18]) worked out at 5.13%; in [3] (setting [19]), 6.8%. Moreover, the Potency result in test [4], in test [5], in test [6], in [7], in test [8] and in test [9] was “inactive” throughout. Besides, the Potency result in test [10], in test [11], in test [12], in test [13], in test [15] and in test [16] was “inactive” in each case.

Take `CC(N)=NCCCC[C@@H](N)C(=O)O`: the result in [2] and in test [14] was inactive. Moreover, the activity change, negative = inhibition in test [3] was -0.966% (inactive). In addition, the max response in test [3] (setting [18]) was found to be 1.29%; in test [3] (setting [19]), 2.75%. Further, the Potency result in test [4], in test [5], in test [6], in [7], in [8] and in [9] was “inactive” throughout. The Potency entry in test [10], in [11], in test [12], in test [13] and in [16] was “inactive” in each case.

As to `O=C(O)/C=C/c1ccc(O)c(O)c1`, the compound was called inactive in test [1] and in [2]. Besides, the activity change, negative = inhibition in [3] is 3.74% (inactive) and 0.322% (inactive). In addition, the max response is 0.683% and 6.48% in test [3] (setting [18]); 7.03% and 6.69% in [3] (setting [19]). Also, the Potency result in test [4], in [5], in test [6], in test [7], in test [8] and in test [9] was “inactive” throughout. The Potency entry in test [10], in test [11], in test [12], in [13], in test [15] and in test [16] was “inactive” each time.
